This note sets out measurements from PubChem BioAssay (NCI).

The panel holds about 83,000 compounds, 20% with a hit somewhere; the sample as a whole holds those more often.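 The endpoint reported here, percent growth, reads 100 for growth as untreated, 0 for no net growth and -100 for all cells dead.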 Values without a mark were called inactive. Activity calls are given as the source filed them. The calls were made as follows: active = growth percent below 10; inactive = the rest.

Holding throughout (test): NCI-60 one-dose screen, 48 h (100 = growth as untreated, 0 = no growth, -100 = all killed)
Holding throughout (conditions): 10 µM unless noted

In experiment [1] the test system is SR leukemia.
Experiment [2] has as its system RPMI-8226 leukemia.
In experiment [3] the test system is OVCAR-8 ovarian.
The subject of experiment [4] is OVCAR-5 ovarian.
The test system of experiment [5] is OVCAR-4 ovarian.
In experiment [6] the test system is SK-OV-3 ovarian.
The test system of experiment [7] is IGROV1 ovarian.
In experiment [8] the test system is OVCAR-3 ovarian.
The test system of experiment [9] is HS 578T breast.
Experiment [10] has as its system NCI/ADR-RES ovarian.
Experiment [11] has as its system T-47D breast.
The test system of experiment [12] is MDA-MB-435 melanoma.
Experiment [13] relates to SW-620 colon.
Experiment [14] relates to MCF7 breast.
Experiment [15] has as its system HCT-116 colon.
Experiment [16] deals with HCC-2998 colon.
Experiment [17] deals with KM12 colon.
The subject of experiment [18] is MDA-MB-468 breast.
Experiment [19] has as its system BT-549 breast.

Consider `COC(=O)c1cc(C(=O)C(Br)Br)n2c1ccc1c3ccccc3ccc12`, for which the growth was 13.6% in [1]; 54.6% in [2]; 38.6% in experiment [3]; 64.4% in experiment [4]; 48.8% in experiment [5]; 75.4% in experiment [6]. The growth was 32.1% in experiment [7]; 77% in experiment [8]; 44.3% in experiment [9]; 70.3% in experiment [10]; 1.99% (active) in experiment [11]; 79% in [12]. Also, the growth was 45.2% in experiment [13]; 5.77% (active) in experiment [14]; 49.6% in experiment [15]; 43.5% in experiment [16]; 39.7% in [17]; -8.15% (active) in experiment [18].

As for `O=C(N/N=C/c1ccc(Cl)cc1)c1ccc(OCc2nc3ccc(Cl)cc3[nH]2)cc1`, the growth in experiment [1] was 3.65% (active); in experiment [2] it was 40.3%; in [3] it was -12.1% (active); in experiment [4], 35.4%; in experiment [5], -8.33% (active); in [6], 14.5%. For the same compound, the growth in experiment [7] is 15.4%; in experiment [8], -20.3% (active); in experiment [9], 25.2%; in experiment [10], 45.4%; in experiment [11] it was -19.6% (active); in experiment [12], -15.7% (active). For the same compound, the growth in experiment [13] is -40.3% (active); in experiment [14] it was -21.7% (active); in [15], 22.7%; in [16], 18.2%; in experiment [17] it was 52.9%; in [18] it was 52.4%.

On to `O=C(c1ccc(O)cc1)C1[C@H](c2ccccc2Br)[C@@H](c2ccccc2)NC12C(=O)Nc1ccccc12` (stereo not given in full), for which the growth was 31.4% in experiment [2]; 30.2% in [3]; 56.7% in experiment [4]; 48.3% in [5]; 70.5% in experiment [6]; 26.6% in [7]. The growth is 20.7% in [8]; 49.1% in experiment [9]; 53.1% in experiment [10]; 51.1% in experiment [11]; 51.9% in experiment [19]; 27.7% in [13]. Also, the growth in experiment [14] is 10.7%; in experiment [15], 55.2%; in experiment [16], -7.94% (active); in [17], 15.4%; in [18], -36.1% (active).

For `Clc1ccc(CNc2nc(SCCN3CCOCC3)nc3c2cnn3CC(Cl)c2ccc(Br)cc2)cc1` (stereo not given), the growth in experiment [1] was -14.9% (active); in [2] it was 1.89% (active); in experiment [3], 44.3%; in experiment [4], 75.5%; in experiment [5] it was 44.6%; in experiment [6], 62.5%. The growth is 67.9% in experiment [7]; 56.5% in [8]; 49.4% in experiment [9]; 34.5% in experiment [10]; 22.4% in experiment [11]; 27.6% in [12]. Moreover, the growth was 19.2% in experiment [13]; 10.1% in experiment [14]; 22.7% in [15]; 30.9% in experiment [16]; 28% in experiment [17]; 39.9% in experiment [18].

Take `Nc1cc(-c2c[nH]c3ccc(F)cc23)nc2cc(-c3c[nH]c4ccccc34)nn12`: the growth in experiment [1] was 15.4%; in [2] it was -1.51% (active); in [3], 4.46% (active); in experiment [4], 1.01% (active); in experiment [5] it was 47.8%; in [6], 18.5%. In addition, the growth is 16.2% in experiment [7]; 28.8% in experiment [8]; 20.7% in [9]; 10.7% in [10]; 18.3% in [11]; 4.81% (active) in experiment [12]. Further, the growth in experiment [13] is -66.1% (active); in [14], -22.9% (active); in experiment [15], -41.8% (active); in experiment [16], -59.2% (active); in experiment [17], -54.1% (active); in experiment [18], -18.9% (active).

Turning to `NC(=Nc1ccc(OCCCCCCCCn2cnnn2)cc1)c1ccccc1`, the growth in experiment [1] is 14.6%; in experiment [2] it was 29.5%; in [4] it was 23.1%; in experiment [5], 56%; in experiment [6], 35.3%; in [7] it was 24.4%. Further, the growth in [9] is 22%; in experiment [11] it was 45.6%; in [19] it was 18.9%; in experiment [13] it was 22.5%; in experiment [14] it was 13.4%; in [15], 15.2%. Further, the growth in experiment [16] is 17.1%; in experiment [17] it was 10.5%; in experiment [18] it was 20.9%.

Turning to `COc1ccc2[nH]cc(-c3cc(N)n4nc(-c5c[nH]c6ccccc56)cc4n3)c2c1`, the growth was 11.1% in experiment [1]; -11.5% (active) in [2]; -43.9% (active) in experiment [3]; 7.37% (active) in experiment [4]; 30.9% in experiment [5]; 3.49% (active) in experiment [6]. Moreover, the growth in [7] was 16%; in experiment [8] it was 14.6%; in experiment [9] it was 37.2%; in [10] it was 27.7%; in [11], -21.8% (active); in experiment [12], -79% (active). Also, the growth in experiment [13] was -70.4% (active); in experiment [14], -81.6% (active); in experiment [15], -82.1% (active); in [16], -76.2% (active); in [17] it was -48.8% (active); in experiment [18], -67.8% (active).

`ClC(Cn1ncc2c(Nc3cccc(Br)c3)nc(SCCN3CCOCC3)nc21)c1ccc(Br)cc1` (stereo not given): the growth in experiment [1] is -26.7% (active); in [2] it was 1.13% (active); in [3], 10.2%; in experiment [4] it was 18.1%; in [5], 34.6%; in experiment [6], 19.4%. The growth is 28.3% in experiment [7]; 33.2% in [8]; -19.9% (active) in [9]; 0.769% (active) in [10]; -2.99% (active) in experiment [11]; -4.97% (active) in experiment [12]. Moreover, the growth in experiment [13] is -32.1% (active); in experiment [14], -5.44% (active); in [15] it was 6.22% (active); in experiment [16], 3.46% (active); in [17] it was -20% (active); in experiment [18], -18% (active).
